# This is a sample that favours compounds with a hit; in the whole collection about 7.9% have one here.
# MCF10A rerep = DNA re-replication induction in MCF 10a cells; MCF 10A DNA re-replication, Hoechst nuclear intensity, 48 h; Potency, µM (highest dose often 46.1 µM), without a hit: at the top dose activity, positive = re-replication, usual class: activators; actives 2.9% (n = 350,000); AID 624296; also: % of control where 0% means no effect; nearly all actives have a fitted effect of over 50% in size
# HT1080 IDH1KD tx = kills HT-1080 cells with IDH1 knockdown. HT-1080 IDH1 knockdown viability, ATP luminescence, 48 h. Potency, µM (top dose mostly 46.1 µM), inactives show at the top dose activity, negative = toxicity, most hits filed as cytotoxic. actives 2% (n = 360,000);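 also: 0% = DMSO wells and -100% = cell-free medium wells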
#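 HT-1080-IDH1KD cells (IDH1 knocked down), 750/well in RPMI with 5% FBS, treated with compound 48 h at 37 degrees C. Viability by CellTiter-Glo luminescence, normalised to DMSO and no-cell wells; concentration-response curves classed.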
# SW480 rereplic = DNA re-replication induction in SW480 cells; SW480 DNA re-replication, Hoechst DNA content imaging, 48 h; Potency, µM (series often up to 46.1 µM), without a hit: top-dose re-replication activation, usual class: activators; actives 1.8% (n = 340,000); also: % of control where 0% means no effect; nearly all actives have a fitted effect of over 55% in size
#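 Compounds, transferred as 23 nL by pin tool, were incubated with cells for 48 hr; DNA content per nucleus was then quantified by Hoechst staining and fluorescence plate imaging.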
# HT1080-NT tox = kills 2HG-producing HT-1080-NT fibrosarcoma cells. Potency, µM (highest dose often 46.1 µM), without a hit: at the top dose activity, negative = less viability, usual class: cytotoxic. AID 686970. actives 1.6% (n = 360,000). HT-1080-NT fibrosarcoma viability, CellTiter-Glo ATP luminescence, 48 h;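 also: NT is the 2HG producing partner of a matched IDH1 knockdown line; 0% = DMSO-treated cells and -100% = media-only wells without cells; nearly all actives have a fitted effect of over 55% in size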
#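 Read-out is CellTiter-Glo luminescence after 10 minutes at room temperature, following 48 hours' compound treatment of HT-1080-NT cells (750 cells/well, RPMI, 5% FBS, 37 degrees C).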
# KB-V1 MDR tox = kills drug-selected multidrug resistant KB-V1 cells; KB-V1 MDR cells viability, CellTiter-Glo, 72 h; Potency, µM (highest dose often 46.1 µM), actives largely listed as cytotoxic; actives 3.4% (n = 400,000); AID 1347076; also: % is scaled to controls: 0 for no effect and ±100 for the full control effect; nearly all actives have a fitted effect of over 60% in size
#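 qHTS viability screen in drug-selected KB-V1 MDR cells: 72 h compound treatment at 37 degrees C, ATP luminescence end point.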
# KB-3-1 cytotox = KB-3-1 parental cell cytotoxicity. AID 1347075. KB-3-1 viability, CellTiter-Glo ATP luminescence, 72 h. Potency, µM (highest dose often 46.1 µM), most hits filed as cytotoxic. actives 1.4% (n = 400,000); also: % is scaled to controls: 0 for no effect and ±100 for the full control effect; nearly all actives have a fitted effect of over 60% in size
#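 Parental KB-3-1 adenocarcinoma cells in phenol-red-free DMEM with 10% FBS were pin-treated with compounds at several concentrations, incubated 72 h at 37 °C, and viability read by CellTiter-Glo luminescence; concentration-effect curves were fitted after normalization.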
# * hit, by the source's call; i = inactive; ? = inconclusive; · = no result given; ! = not active in a repeat. Calls follow the shape of the dose curve; as a rule, active = well fitted curve in the direction sought with a large enough effect; inconclusive = small, poorly fitted or top-dose-only effect, or another doubt; inactive = no such curve, though single readings can be large; an effect the other way counts as inactive or inconclusive. Potency is read from the fitted curve at half-maximal effect.
SMILES,MCF10A rerep,HT1080 IDH1KD tx,SW480 rereplic,HT1080-NT tox,KB-V1 MDR tox,KB-3-1 cytotox
Cc1ccc(C(=O)NCC(=O)OCc2c(F)cccc2Cl)s1,9.0%,2.0%,-2.9%,2.6%,i,i
N#CCSc1nc2ccccc2c(=O)n1CCCC(=O)NCc1ccco1,-1.2%,-10.8%,-8.9%,-5.3%,?,i
CC(=O)c1c(C(C)=O)c(C)n(-c2nc(-c3ccc(Br)cc3)c(C)s2)c1C,15.6%,-15.0%,?,-6.2%,?,?
COc1ccc(-n2sc3c(c2=S)-c2cc(OC)ccc2NC3(C)C)cc1,18.4%,?,19.3%,?,i,i
Cc1nn(-c2ccccc2)c(C)c1/C=N/NC(=O)c1cc(-c2ccccc2)n[nH]1,?,?,?,0.731µM*,?,0.411µM*
COC(=O)CNC(=O)c1cn(CC(C)C)c(=O)c2cc(OC)c(OC)cc12,4.3%,5.4%,-11.2%,0.1%,i,i
Cc1[nH]c2ccccc2c1/C=N/NC(=O)c1cc(-c2ccncc2)nc2ccccc12,?,4.61µM*,13µM*,?,i,?
Cc1ccc(-n2c(C)cc(/C=C3/SC(=O)N(CC(=O)N4CCOCC4)C3=O)c2C)nc1,1.9%,3.7%,18.4µM*,15.9%,i,i
Cc1ccnc(NS(=O)(=O)c2ccc(NC(=O)c3ccc(N4C(=O)CCC4=O)cc3)cc2)n1,0.4%,10.9%,·,-0.1%,i,i
COc1cccc(CN2CCC2(C)C(=O)Nc2cccc3cccnc23)c1F (stereo unspecified),·,13µM*,·,23.1µM*,7.31µM*,7.31µM*
O=C(c1ccc2[nH]c(=O)c(=O)[nH]c2c1)N1CCN(c2ccccc2)CC1,3.8%,-1.5%,-4.0%,-7.4%,i,i
CCN(CC)c1ccc2cc(C(=O)NNC(=O)c3ccc(S(=O)(=O)N4CCCCC4)cc3)c(=O)oc2c1,?,-19.5%,2.91µM*,-1.3%,2.59µM*,i
COC(=O)Cn1cnc2c(nnn2-c2cccc(OC)c2)c1=O,3.3%,0.8%,-6.4%,-1.6%,i,i
O=C1NC[C@H](c2ccccc2)OC(=O)[C@@H](Cc2ccc(F)cc2)CC/C=C/C[C@H]1CC(=O)N(CCO)Cc1ccccc1,?,·,?,23.1µM*,?,?
COc1ccc(NC(C)=O)cc1S(=O)(=O)N1CCc2ccccc21,?,-22.3%,-5.5%,-4.0%,i,i
COc1ccc(OCC(O)Cn2c(=N)n(CCN3CCCCC3)c3ccccc32)cc1 (stereo unspecified),25.9µM*,?,?,18.4µM*,i,?
CNc1c(NS(=O)(=O)c2cc(OC)ccc2OC)c(=O)oc2ccccc12,3.9%,-2.5%,5.0%,13.8%,i,i
Cn1c(=O)c(=O)n(C)c2cc(N3CCCCC3)c(NS(=O)(=O)c3ccc(Br)cc3)cc21,-0.6%,-11.1%,7.31µM*,-1.1%,i,i
CCOC(=O)NC1CCc2cc(OC)c(OC)c(OC)c2-c2ccc(SC)c(=O)cc21 (stereo unspecified),?,0.103µM*,0.0366µM*,0.0092µM*,0.231µM*,0.164µM*
CCOC(=O)c1[nH]c2c(c1C)C(=O)CC(c1ccc(F)cc1)C2 (stereo unspecified),?,2.91µM*,?,2.06µM*,?,?
Cc1ccc(C)c(N2CCN(CCCNC(=O)Cn3cccc3C(=O)c3ccccc3C)CC2)c1,?,23.1µM*,9.6%,23.1µM*,?,i
CCOC(=O)c1sc(NC(=O)CC)nc1C,?,-1.3%,-3.5%,10.4%,i,i
CN1CCN(C2Cc3ccccc3Sc3cc(C(F)(F)F)ccc32)CC1 (stereo unspecified),?,20.6µM*,?,16.4µM*,i,i
O=C(CSc1ccsc1[N+](=O)[O-])N1CCN(c2ccccc2)CC1,-1.1%,3.1%,-6.2%,-3.3%,?,5.8µM*
CCOC(=O)[C@H]1[C@H]2COc3ccc(OC)cc3[C@@H]2N2C(=O)c3ccccc3NC(=O)[C@@]12C,?,15.0%,10.1%,23.8%,i,i
SMILES,MCF10A rerep,HT1080 IDH1KD tx,SW480 rereplic,HT1080-NT tox,KB-V1 MDR tox,KB-3-1 cytotox
CC(=O)Nc1ccc(S(=O)(=O)NCCc2ccc(S(N)(=O)=O)cc2)cc1,10.2%,2.3%,-0.3%,14.2%,i,i
CCCCCCCCCC[n+]1cccc2cc(Cl)ccc21,·,·,·,·,i,5.17µM*
O=C1NC[C@H](c2ccccc2)OC(=O)[C@@H](Cc2ccc(F)cc2)CC/C=C/C[C@@H]1CC(=O)N(CCO)Cc1ccccc1,?,·,-2.4%,-25.5%,i,?
COc1ccc(OC)c(Nc2nc(N)nc(CSc3nnc(N)s3)n2)c1,-10.2%,3.9%,-9.3%,1.9%,i,i
COc1cc(C2C(C(=O)Nc3ccccc3)=C(C)Nc3nnnn32)cc(OC)c1OC (stereo unspecified),·,·,·,·,i,i
Cc1ccc(-n2nc3c(N4CCC(C(=O)NCc5ccccc5C)CC4)nnc(C)c3c2C)cc1,?,8.2µM*,118.3%,7.31µM*,?,?
NC(=O)c1c(NC(=O)c2nc(SCc3ccccc3F)ncc2Cl)sc2c1CCCC2,·,·,·,·,i,i
CS(=O)(=O)c1ccc(C(=O)OCC(=O)Nc2cccnc2Cl)cc1[N+](=O)[O-],3.66µM*,?,?,-27.9%,i,?
CCNc1ccc(C(=O)OCC(=O)Nc2cc(C)on2)cc1[N+](=O)[O-],-2.5%,0.0%,2.9%,11.8%,i,i
Cc1ccc(NC(=O)c2ccc(S(=O)(=O)N3CCCCCC3)cc2)nc1,4.8%,-11.2%,3.5%,?,?,i
CC1(c2ccc(O)cc2)NC(=O)N(c2ccccc2)N1 (stereo unspecified),28.4%,10.3µM*,4.9%,5.8µM*,i,i
Cc1ccccc1NC(=O)Cc1nc(COC(=O)c2ccc(NC(N)=O)cc2)cs1,-16.2%,-11.3%,-7.3%,-19.7%,i,i
O=S(=O)(Nc1cccc2c1CCCC2)c1ccc(Cl)cc1,16.4µM*,-9.2%,-77.1%,-0.3%,?,?
COc1ccc(-c2csc(/C(C#N)=C/Nc3ccc4c(c3)OCCO4)n2)cc1,2.06µM*,-0.6%,2.31µM*,16.6%,i,i
CSCC(C)N1CCC(CO)(CCc2ccccc2)CC1 (stereo unspecified),3.9%,-4.1%,1.8%,-4.4%,i,i
